Data published in PubChem BioAssay (NCI).
This is part of a sample that, as a whole, favours compounds with a hit. Of some 83,000 tested, about 20% had one in any assay.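 Results are percent growth after 48 hours of single-concentration exposure. 100 means growth as in untreated cells, lower positive values show inhibition; negative values down to -100 show cell death.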 Calls of active or inactive are those of the source. The calls were made as follows: active = growth percent below 10; inactive = the rest.

Each compound was assayed on MDA-MB-468 breast (assay: NCI-60 one-dose screen, 48 h (100 = growth as untreated, 0 = no growth, -100 = all killed)). Details: 10 µM unless noted.
COc1cc(C2Cc3ncccc3-c3[nH]c(=O)c4cccnc4c32)cc(OC)c1OC (stereo unspecified) was tested, and the growth was 22.8% (inactive). For COc1cc(/C=C/C(=O)c2ccccc2)cc(OC)c1OC, the growth was 64.7% (inactive). For O=C(Nc1cccc(-n2cc(-c3ccncc3)c(-c3cc(O)cc(Cl)c3)n2)c1)Nc1ccc(Cl)c(Cl)c1, the growth was -1.88% (active). With Cc1ccc(-n2nc(C(C)(C)C)cc2NC(=O)NCc2cc(F)ccc2Oc2ccc3c(cnn3CCO)c2)cc1 the growth was 23.5% (inactive). In the case of O=C(CCCn1c2c(sc3ccccc32)c(=O)n2nnc(-c3ccccc3)c12)NCCc1cnc[nH]1, the growth is reported as -91% (active). In the case of N=C(N)c1ccc(-c2ccc(-c3cc(Cl)cc(Cl)c3)s2)cc1, the growth is reported as -77.6% (active).
